# Calls of active or inactive are those of the source.
# Columns and labels:
# [1] = anti-His antibody binders, primary screen, artefact control for SMM control protein annotation, biochemical, small-molecule microarray, 635 nm fluorescence (AID 1128); conditions: anti-His Alexa647 antibody binding, higher = more signal;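 further: score merges feature fluorescence with signal-to-noise for each printed compound spot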
# [2] = tested on: Human papillomavirus type 1a E7 protein (residues 1-88); test: HPV1a E7 small-molecule binders, primary screen, biochemical, small-molecule microarray, residues 1-88, 635 nm (AID 1129); conditions: small-molecule microarray binding, fluorescence 635 nm; higher = more signal
# [3] = biological target: Focal adhesion kinase 1 (Homo sapiens) (UniProt Q05397); test: small-molecule microarray binders of FAK, primary screen, biochemical, 635/667 nm fluorescence, BSA, DTT (AID 1130); conditions: PTK2 binding, 635 nm fluorescence, higher = more signal;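 further: composite of spot emission at 667 nm and signal to noise over triplicate slides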
# Focal adhesion kinase 1 (Homo sapiens), sequence (Q05397 whole entry, looked up): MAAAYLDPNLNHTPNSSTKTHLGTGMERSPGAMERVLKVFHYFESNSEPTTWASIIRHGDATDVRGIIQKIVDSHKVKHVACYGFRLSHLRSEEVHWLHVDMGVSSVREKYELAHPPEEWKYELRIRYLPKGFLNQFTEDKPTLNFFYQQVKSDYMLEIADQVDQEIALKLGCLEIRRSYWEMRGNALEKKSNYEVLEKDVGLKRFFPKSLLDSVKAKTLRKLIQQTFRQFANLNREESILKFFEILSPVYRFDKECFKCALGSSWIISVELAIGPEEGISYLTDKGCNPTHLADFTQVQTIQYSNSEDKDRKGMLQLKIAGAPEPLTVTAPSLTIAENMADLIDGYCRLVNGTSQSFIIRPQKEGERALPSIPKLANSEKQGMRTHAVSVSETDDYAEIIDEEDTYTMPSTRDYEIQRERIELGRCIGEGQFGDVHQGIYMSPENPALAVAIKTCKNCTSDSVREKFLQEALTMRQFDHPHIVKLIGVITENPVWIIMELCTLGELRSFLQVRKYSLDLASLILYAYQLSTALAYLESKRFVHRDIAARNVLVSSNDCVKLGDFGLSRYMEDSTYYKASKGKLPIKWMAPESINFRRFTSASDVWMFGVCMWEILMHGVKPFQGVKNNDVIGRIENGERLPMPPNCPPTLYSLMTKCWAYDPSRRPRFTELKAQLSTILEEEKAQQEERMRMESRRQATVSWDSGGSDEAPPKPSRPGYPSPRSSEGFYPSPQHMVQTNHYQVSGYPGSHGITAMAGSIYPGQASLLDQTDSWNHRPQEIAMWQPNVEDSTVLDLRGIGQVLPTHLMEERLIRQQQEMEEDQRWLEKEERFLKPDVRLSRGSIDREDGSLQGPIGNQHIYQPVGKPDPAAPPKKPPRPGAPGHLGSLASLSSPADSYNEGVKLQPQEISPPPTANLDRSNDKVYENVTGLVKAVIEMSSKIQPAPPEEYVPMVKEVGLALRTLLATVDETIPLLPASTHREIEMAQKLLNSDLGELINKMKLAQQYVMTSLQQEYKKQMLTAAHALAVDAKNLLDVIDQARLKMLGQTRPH
# [4] = tested on: Fibrinogen (Alexa647-labelled); test: fibrinogen binders on compound microarrays, profiling panel, artefact control for SMM control-protein annotation, biochemical, small-molecule microarray, 635/667 nm fluorescence (AID 1131); conditions: fibrinogen-A647 binding fluorescence, higher = more signal;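 further: z-score merges 667 nm fluorescence with per-spot signal-to-noise over triplicate slides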
# [5] = biological target: Follistatin (Homo sapiens) (UniProt P19883); test: follistatin binders on small-molecule microarrays, primary screen, biochemical, small-molecule microarray, 635/667 nm fluorescence (AID 1132); conditions: FST binding, 635 nm fluorescence, higher = more signal
# Follistatin (Homo sapiens), sequence (P19883 whole entry, looked up): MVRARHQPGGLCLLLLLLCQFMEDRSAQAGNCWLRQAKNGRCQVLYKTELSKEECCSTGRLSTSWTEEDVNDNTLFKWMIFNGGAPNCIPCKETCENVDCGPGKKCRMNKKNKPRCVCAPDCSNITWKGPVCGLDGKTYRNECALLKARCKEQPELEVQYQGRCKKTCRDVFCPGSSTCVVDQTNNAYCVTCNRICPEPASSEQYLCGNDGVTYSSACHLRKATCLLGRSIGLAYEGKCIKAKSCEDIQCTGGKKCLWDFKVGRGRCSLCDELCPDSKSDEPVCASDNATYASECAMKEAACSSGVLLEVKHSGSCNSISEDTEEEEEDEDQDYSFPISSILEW
# [6] = biological target: Fibroblast growth factor 2 (Homo sapiens) (UniProt P09038); test: FGF2 binders on small-molecule microarrays, primary screen, biochemical, small-molecule microarray, 635/667 nm fluorescence (AID 1133); conditions: small-molecule microarray binding, FGF2, fluorescence 635/667; higher = more signal
# Fibroblast growth factor 2 (Homo sapiens), sequence (P09038 whole entry, looked up): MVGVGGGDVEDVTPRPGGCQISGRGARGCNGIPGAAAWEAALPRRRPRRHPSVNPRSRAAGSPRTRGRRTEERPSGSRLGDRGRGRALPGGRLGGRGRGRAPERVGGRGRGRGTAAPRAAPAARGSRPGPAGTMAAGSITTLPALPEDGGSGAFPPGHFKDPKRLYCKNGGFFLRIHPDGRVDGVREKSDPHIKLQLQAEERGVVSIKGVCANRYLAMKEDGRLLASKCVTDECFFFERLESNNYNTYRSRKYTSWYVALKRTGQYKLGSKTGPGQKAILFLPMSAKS
# [7] = mitochondrial membrane potential change in A549 cells, profiling panel, cell-based, JC-1 fluorescence, basal, 24 h, 100 nL (AID 1138); conditions: higher = more signal;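 further: A549 lung adenocarcinoma cells under basal conditions with no added stimulus; test concentration not given here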
# [8] = tested on: Lefty1; test: Lefty1 binders on small-molecule microarrays, primary screen, biochemical, small-molecule microarray, 635/667 nm fluorescence (AID 1139); conditions: small-molecule microarray binding, fluorescence 635/667; higher = more signal
# [9] = tested on: wheat germ agglutinin (Triticum aestivum), Alexa647-labelled; test: wheat germ agglutinin binders on compound microarrays, profiling panel, artefact control for SMM control-protein annotation, biochemical, small-molecule microarray, 635/667 nm fluorescence (AID 1140); conditions: WGA-A647 binding, 635 nm fluorescence, higher = more signal;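 further: score merges 667 nm feature emission with signal to noise over triplicate slides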
# [10] = biological target: Luciferin 4-monooxygenase (Photinus pyralis) (UniProt P08659); test: firefly luciferase enzyme inhibitors, primary screen, biochemical, luminescence, purified enzyme, 2006 set (AID 1141); conditions: SteadyGlo luminescence, 30 min, higher = more signal, called active from +8 up or from −8 down;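 further: cell-free assay with purified firefly luciferase at 100 ng per well in PBS; test concentration not given here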
# Luciferin 4-monooxygenase (Photinus pyralis), sequence (P08659 whole entry, looked up): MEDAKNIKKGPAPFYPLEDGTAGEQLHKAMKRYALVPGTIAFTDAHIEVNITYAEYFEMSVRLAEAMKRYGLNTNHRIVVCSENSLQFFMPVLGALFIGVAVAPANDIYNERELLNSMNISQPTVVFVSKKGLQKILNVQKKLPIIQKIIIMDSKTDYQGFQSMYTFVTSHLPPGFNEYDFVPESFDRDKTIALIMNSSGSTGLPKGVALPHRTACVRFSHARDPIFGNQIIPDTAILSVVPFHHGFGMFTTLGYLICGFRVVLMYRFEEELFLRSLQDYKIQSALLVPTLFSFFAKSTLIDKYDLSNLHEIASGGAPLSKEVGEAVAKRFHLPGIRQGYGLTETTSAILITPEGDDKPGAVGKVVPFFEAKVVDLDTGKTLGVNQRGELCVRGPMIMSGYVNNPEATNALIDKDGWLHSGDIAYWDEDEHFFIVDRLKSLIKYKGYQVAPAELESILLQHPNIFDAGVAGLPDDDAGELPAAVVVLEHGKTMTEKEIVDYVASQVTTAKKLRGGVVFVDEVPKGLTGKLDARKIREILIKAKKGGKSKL
Structure (SMILES),composite z-score [1],composite z-score [2],composite z-score [3],composite z-score [4],composite z-score [5],composite z-score [6],z-score [7],composite z-score [8],composite z-score [9],z-score [10]
[N-]=[N+]=NCc1ccccc1[C@@H]1OC(c2ccc(OCCCO)cc2)=N[C@]1(Cc1ccccc1N=[N+]=[N-])C(=O)NCc1ccccc1,0.512,1.17,0.562,0.198,1.28,0.578,0.249,0.621,0.421,-5.2 (inactive)
O=C1OCC=C[C@H]2OC34C=CCN(c5ccc6ccccc6c5)C(=O)[C@H]3N(CCCO)C(=O)[C@@H]4[C@@H]12 (stereo not given in full),-0.349,-0.92,-0.409,-0.669,0.0786,-0.989,-0.506,-0.11,-0.645,-0.18 (inactive)
COCCOC(=O)N1C(=O)[C@@]2(c3ccccc31)[C@H](C(=O)Nc1nc3ccccc3s1)[C@H]1C(=O)O[C@H](c3ccccc3)[C@H](c3ccccc3)N1[C@@H]2c1ccc(OCCO)cc1,1.8,1.17,0.462,0.962,1.33,0.826,-2.32,1.33,0.992,-2.11 (inactive)
CCCCC(CC)C(O)C1C=CC2C(=O)N(c3ccccc3)C(=O)C2N1Nc1ccccc1 (stereo not given),0.804,1.19,0.462,0.881,0.858,-0.411,-0.99,-0.249,1.15,-0.15 (inactive)
N#Cc1ccc(NN2C(C(O)c3ccc([N+](=O)[O-])cc3)C=CC3C(=O)N(c4ccccc4)C(=O)C32)cc1 (stereo not given),0.728,1.24,0.943,0.619,0.717,-0.0956,-0.257,-0.269,0.998,0.843 (inactive)
COc1ccc([Si](C)(C)[C@H]2[C@H](CCn3cc(CCO)nn3)O[C@@]3(C(=O)N(Cc4ccc(N5CCOC5=O)cc4)c4ccccc43)[C@@H]2C)cc1,1.88,1.16,0.105,0.505,0.308,0.308,1.26,0.419,0.829,-0.648 (inactive)
C=C(COC)/C(=C/C[C@H](OC(=O)c1ccncc1)c1cccc(OCCO)c1)c1cc(C(=O)OC)ccc1OC,0.844,1.1,0.381,0.317,0.127,0.245,1.48,0.819,0.0332,-1.04 (inactive)
COCCOC(=O)N1C(=O)[C@@]2(c3ccccc31)[C@H](C(=O)NC[C@H](O)c1ccccc1)[C@H]1C(=O)O[C@H](c3ccccc3)[C@H](c3ccccc3)N1[C@@H]2c1ccc(OCCO)cc1,0.791,1.15,0.367,0.715,1.47,1.77,-0.542,1.58,0.387,0.888 (inactive)
COc1cccc(C(=O)O[C@H]2CC[C@]3(C)C4=C(CCC3C2(C)C)[C@]2(C)CC[C@H]([C@H](C)CCCC(C)C)[C@@]2(C)CC4)c1 (stereo not given in full),0.0291,0.386,-0.404,-0.133,0.649,0.281,0.434,0.24,0.258,-0.843 (inactive)
CC(C)(C)OC(=O)CC[C@@]1(C(=O)NCCN2CCOCC2)N=C(c2ccc(OCCCO)cc2)O[C@@H]1c1ccccc1,1.37,1.19,0.111,1.01,1.28,0.695,1.59,0.499,1.22,-1.66 (inactive)
CC(=O)NCCCC[C@@H]1NC(=O)[C@H]2C[C@@H](C(=O)NCCCCCC[N+](C)(C)C)[C@@H](c3cccc(OCCO)c3)N2C1=O,0.627,0.614,0.207,0.77,1.4,1.9,-1.12,1.39,0.656,0.692 (inactive)
COC(=O)C[C@H]1O[C@]2(C(=O)N(Cc3ccccc3)c3ccc(NC(C)=O)cc32)[C@@H](C)[C@@H]1[Si](C)(C)c1ccc(OC)cc1,0.242,0.822,-0.0722,0.483,0.528,0.52,-0.922,0.68,0.657,0.531 (inactive)
COC(=O)c1ccc(OC)c(/C=C\CC(OC(C)=O)c2ccccc2)c1 (stereo not given),0.838,0.255,-0.0638,0.775,0.946,0.933,-0.363,0.741,1.11,-0.454 (inactive)
CCCCC=C[C@@H](NC(=O)c1cccs1)c1ccccc1,0.813,0.837,0.351,0.983,-0.145,0.067,0.679,-0.389,1.13,0.969 (inactive)
CCCCC(O)C1C=CC2C(=O)N(C3CCCCC3)C(=O)C2N1Nc1ccc(OC)cc1 (stereo not given),0.17,1.2,0.601,0.733,1.19,-0.0692,0.191,0.496,1.14,1.06 (inactive)
O=C1OCCC=C[C@H]2OC34C=CCN(Cc5ccccc5)C(=O)[C@H]3N(CCCCCO)C(=O)[C@@H]4C12 (stereo not given in full),0.206,0.702,1.95,-1.44,-0.618,-1.16,0.758,0.475,0.809,0.0657 (inactive)
CCCN1C(=O)[C@@]2(CCC(=O)OC(C)(C)C)N=C(c3ccc(OCCCO)cc3)O[C@H]2c2ccccc21,2.6,0.999,0.677,0.274,1.4,1.53,1.13,0.691,0.133,-2.45 (inactive)

Structure (SMILES),composite z-score [1],composite z-score [2],composite z-score [3],composite z-score [4],composite z-score [5],composite z-score [6],z-score [7],composite z-score [8],composite z-score [9],z-score [10]
CS(=O)(=O)CCOC(=O)C1=CC(c2ccc(CO)cc2)=CC(C2CC2)N(Cc2cc3c(cc2Br)OCO3)C=C1C(=O)OCCS(C)(=O)=O (stereo not given),1.92,1.21,0.608,0.896,0.678,0.763,2.44,1.09,0.953,-1.51 (inactive)
O=C1OCCC=C[C@H]2OC34C=CCN(Cc5ccccc5)C(=O)[C@H]3N(CCCO)C(=O)[C@@H]4C12 (stereo not given in full),1.76,-1.17,-0.0769,-0.887,-0.145,-0.349,-0.778,0.181,-0.194,0.0952 (inactive)
COc1ccc([Si](C)(C)[C@@H]2[C@@H](CCn3cc([C@H](O)c4ccccc4)nn3)O[C@]3(C(=O)N(Cc4cccc(N5CCOC5=O)c4)c4ccccc43)[C@H]2C)cc1,-1.11,-0.576,-0.753,-1.23,-1.68,-0.977,2.14,-1.31,-0.452,-1.5 (inactive)
O=C1O[C@@H](c2ccccc2)[C@@H](c2ccccc2)N2[C@@H](c3ccccc3OCCO)[C@]3(C(=O)Nc4ccc(C#CC5(O)CCCCCC5)cc43)[C@@H](C(=O)Nc3nc4ccccc4s3)[C@H]12,1.22,1.21,0.237,0.991,1.25,1.02,-1.98,0.744,0.847,-0.84 (inactive)
COCCOC(=O)N1C(=O)[C@@]2(c3cc(C#CCNC(N)=O)ccc31)[C@H](c1ccc(OCCO)cc1)N1[C@H](c3ccccc3)[C@H](c3ccccc3)OC(=O)[C@H]1[C@@H]2C(=O)N1CCc2cc(OC)c(OC)cc2C1,0.276,0.665,0.145,0.531,1.38,1.2,-1.41,0.658,0.848,-0.702 (inactive)
COc1ccc([Si](C)(C)[C@@H]2[C@@H](CC(=O)N(CCO)Cc3ccccc3)O[C@]3(C(=O)N(C)c4ccccc43)[C@H]2C)cc1,1.93,1.17,0.495,0.958,1.44,1.4,0.194,1.45,1.17,0.0071 (inactive)
CCOC(=O)[C@H]1C[C@H]2O[C@@]23C[C@H]1C(=O)N1CCCC1[C@@H]3O[Si](C)(C)C(C)(C)C (stereo not given in full),-0.288,-0.311,-0.349,-0.466,-0.068,-0.0656,-0.341,0.225,-0.339,0.261 (inactive)
Cc1cc(C)c(C(O)C2C=CC3C(=O)N(c4ccccc4)C(=O)C3N2Nc2ccc(C#N)cc2)c(C)c1 (stereo not given),1.21,1.23,0.388,0.912,0.509,0.312,-0.613,0.302,1.03,-0.75 (inactive)
C=C(C(=O)CC[C@H](OC(C)=O)c1ccc(OCCO)cc1)C(C)C,0.772,-0.02,-0.381,0.711,1.4,0.911,-0.217,1.45,0.0674,-0.503 (inactive)
C[C@]1(C(=O)NCc2ccccc2)c2ccccc2C(=O)N(Cc2cc(F)cc(C(F)(F)F)c2)[C@H]1c1ccc(CO)cc1,0.84,-0.184,-0.349,-0.582,-1.13,-0.278,0.916,-1.14,-0.566,0.585 (inactive)
C=CCNC(=O)[C@@H]1[C@H]2C(=O)O[C@H](c3ccccc3)[C@H](c3ccccc3)N2[C@H](c2ccc(OCCO)cc2)[C@@]12C(=O)Nc1ccccc12,0.797,1.22,0.102,0.934,1.1,0.516,0.253,1.03,0.496,-8.15 (active)
COc1ccc(C#Cc2ccc3c(c2)[C@]2(C(=O)N3)[C@H](c3ccc(O)cc3)N3[C@H](c4ccccc4)[C@H](c4ccccc4)OC(=O)[C@H]3[C@@H]2C(=O)N2CCCCCCC2)cc1,0.477,1.22,0.75,0.702,1.49,1.02,-0.067,1.61,1.35,-1.78 (inactive)
CCOC(=O)C[C@H]1[C@H](OC(=O)c2ccccc2-c2ccccc2)[C@@H](NC(=O)c2ccc3ccccc3c2)c2cc(OCCCO)ccc2N1C(=O)c1ccc2ccccc2n1,0.0868,0.635,-0.0301,0.0467,0.874,0.306,0.988,0.543,0.119,0.667 (inactive)
O=C1OCC=C[C@H]2OC34C=CCN(c5ccc(Cl)cc5)C(=O)[C@H]3N(CCCCCCO)C(=O)[C@@H]4[C@@H]12 (stereo not given in full),1.41,-0.777,-0.209,-2.01,-1.57,-0.705,1.82,-1.09,-0.892,-0.71 (inactive)
O=C1O[C@@H](c2ccccc2)[C@@H](c2ccccc2)N2[C@@H](c3ccc(OCCO)cc3)[C@]3(C(=O)Nc4ccc(C#CC5=CCCCC5)cc43)[C@@H](C(=O)O)[C@H]12,1.42,1.01,1.31,0.865,0.878,0.34,-2.48,0.46,0.997,-6.59 (inactive)
CCCCCN1CC=CC23O[C@@H]4C=CCOC(=O)[C@@H]4[C@H]2C(=O)N(CCCO)[C@@H]3C1=O (stereo not given in full),1.5,0.789,0.532,-1.05,0.105,-0.128,-0.483,0.632,-0.895,-0.0247 (inactive)
